# According to PubChem BioAssay:
# Values joined by “and” are separate entries in the source; they are usually repeats but may differ in a detail not shown here. Equal values may be shown once. Results filed as inconclusive are left out. Active and inactive are the calls of the source.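 The calls were made as follows, unless noted: active = normalized viability below 100% at a tested concentration; inactive = the rest.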
# Tests used:
# [1] = viability loss in pontine glioma line – cell-based, SU-DIPG-XVII, MIPE5.0, CellTiter-Glo, qHTS, dose response (AID 1347060; cut-off not given, nearly all actives have AC50 up to about 26 µM;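 also: cells exposed to compound for 48 hours before viability readout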); conditions: CellTiter-Glo ATP luminescence
# [2] = viability loss in pontine glioma line – cell-based, SU-DIPG-XIII, MIPE4.0, CellTiter-Glo, qHTS, dose response (AID 1347061; cut-off not given, nearly all actives have AC50 up to about 37 µM;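 also: cells exposed to compound for 48 hours before readout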); conditions: CellTiter-Glo ATP luminescence
# [3] = viability loss in pontine glioma line – cell-based, JHH-DIPG-1, MIPE4.0, CellTiter-Glo, qHTS, dose response (AID 1347062; cut-off not given, nearly all actives have AC50 up to about 27 µM;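 as to AC50: cells exposed to compound for two days before readout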); conditions: JHH-DIPG-1 viability, CellTiter-Glo ATP luminescence
# [4] = viability loss in pontine glioma line – cell-based, SU-DIPG-IV, MIPE4.0, CellTiter-Glo, qHTS, dose response (AID 1347063; cut-off not given, nearly all actives have AC50 up to about 30 µM;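 also: compound exposure lasted 48 hours before the viability readout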); conditions: CellTiter-Glo ATP luminescence
# [5] = viability loss in pontine glioma line – cell-based, SU-DIPG-XIII, MIPE5.0, CellTiter-Glo, qHTS, dose response (AID 1347064; cut-off not given, nearly all actives have AC50 up to about 23 µM;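 also: cells exposed to compound for 48 hours before the viability read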); conditions: CellTiter-Glo ATP luminescence
# [6] = viability loss in pontine glioma line – cell-based, SU-DIPG-XXV, MIPE5.0, CellTiter-Glo, qHTS, dose response (AID 1347065; cut-off not given, nearly all actives have AC50 up to about 26 µM;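 also: cells exposed to compound for 48 hours before ATP readout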); conditions: CellTiter-Glo ATP luminescence
# [7] = JHH-DIPG-1 glioma cell viability, MIPE5.0 library, CellTiter-Glo luminescence, qHTS (AID 1347067; cut-off not given, nearly all actives have AC50 up to about 26 µM;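 also: cells exposed to compound for 48 hours before readout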); conditions: JHH-DIPG-1 glioma viability, CellTiter-Glo ATP luminescence
# [8] = viability loss with induced miR-34 in A549 – imaging, A549 dox-inducible miR-34, nuclei and caspase counts, primary screen (AID 1347080;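 active = compounds whose cell count with miR-34 switched on is under 0.7 times the count with it off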); conditions: A549 miR-34 inducible, Hoechst nuclei count, 48 h
# [9] = MELAS cybrid and Rieske KO viability enhancers – cell-based, MELAS cybrids, Rieske KO mouse fibroblasts, CellTiter-Glo, primary screen (AID 1508586;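 active = mean z-score across replicates of 1.96 or higher in either the MELAS or the Rieske mutant cell line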;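 also: z relative to plate mean and SD of compound and empty wells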); conditions: low glucose
# [10] = growth inhibition, single agent or in combination, cell-based, chromothripsis tumors, cisplatin or BGB combos (AID 1671449; in the data active = inhibition above about 80%;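 also: cells exposed for 96 hours; 0% = vehicle DMSO and 100% = killing by high DMSO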); conditions: LFS_MB_P medulloblastoma cells
# [11] = growth inhibition, single agent and combos, cell-based, chromothripsis tumors, cisplatin or BGB combos (AID 1671450; in the data active = inhibition above about 80%;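 also: cells exposed to compound for four days; 0% = vehicle DMSO and 100% = cell killing by high DMSO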); conditions: HDN33 neuroblastoma cells, stronger effect = higher value
# [12] = growth inhibition, single agents and combos, ICB984, cell-based, cisplatin or BGB combos, synergistic combos for chromothripsis tumors (AID 1671451; call rule not given here;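 also: cells exposed for 96 hours before readout; 0% = vehicle DMSO and 100% = killing by high DMSO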); conditions: ICB984 medulloblastoma cells, drug combinations, stronger effect = higher value
# [13] = growth inhibition, single agents and combos, HTB85, cell-based, BGB or cisplatin IC20 combos, synergistic combos for chromothripsis tumors (AID 1671453; in the data active = inhibition above about 80%;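 also: cells exposed for 96 hours before readout; 0% = vehicle DMSO and 100% = high DMSO killing control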); conditions: HTB85 osteosarcoma cells, drug combinations, stronger effect = higher value
# [14] = growth inhibition, MDA-MB-436, cell-based, BGB or cisplatin combos, synergistic combos for chromothripsis tumors (AID 1671458; call rule not given here;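 also: cells exposed for 96 hours; 0% = vehicle DMSO and 100% = killing by high DMSO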); conditions: MDA-MB-436 breast carcinoma growth inhibition, drug combinations, stronger effect = higher value
# [15] = BT084 cell growth, single and combined drugs, ICGC_MB145, cisplatin and BGB IC40 combos (AID 1671461; in the data active = inhibition above about 80%;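 also: cells exposed to drugs for 96 hours; 0% = vehicle DMSO and 100% = high DMSO full killing control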); conditions: BT084 medulloblastoma cells, drug combinations, stronger effect = higher value
# [16] = RCMB18 cell growth, single agent and combined, cisplatin and BGB IC40 combos (AID 1671462; in the data active = inhibition above about 80%;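 also: cells exposed to compound for four days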); conditions: RCMB18 medulloblastoma cells, stronger effect = higher value
# [17] = growth inhibition of DIPG cells – cell-based, MIPE4.0 library, CellTiter-Glo luminescence, qHTS (AID 1347066; cut-off not given, nearly all actives have AC50 up to about 30 µM;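 also: cells exposed to compound for 48 hours before readout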); conditions: SU-DIPG-VI viability, CellTiter-Glo ATP luminescence
# [18] = growth inhibition of DIPG cells – cell-based, MIPE5.0 library, qHTS (AID 1347068; cut-off not given, nearly all actives have IC50 up to about 30 µM;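 as to IC50: cells exposed to compound for 48 hours before viability readout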); conditions: SU-DIPG-XXV viability
# [19] = drug combination growth inhibition, ovarian cancer – cell-based, oncology-focused library, rucaparib conditional, profiling panel (AID 1508598); conditions: patient-derived ovarian cancer cells, CellTiter-Glo viability, 144 h, stronger effect = lower value
# [20] = stronger effect = lower value, cell number ratio, induced over uninduced
# [21] = measured here: relative caspase fold change +Dox/-Dox
# [22] = measured here: total cells with miR-34 induction, stronger effect = lower value
# [23] = measured here: total cells without miR-34 induction
# [24] = MELAS cybrid survival, CellTiter-Glo 48 h, stronger effect = higher value
# [25] = Rieske KO mouse fibroblast survival, CellTiter-Glo 72 h
compound,measurement,setting,value
O=C(CCCCCCNC(=O)c1cnc(N(c2ccccc2)c2ccccc2)nc1)NO,AC50,[1],7.42 µM (active)
same,AC50,[2],23.5 µM (active)
same,AC50,[3],7.43 µM (active)
same,AC50,[4],5.9 µM (active)
same,AC50,[5],4.17 µM (active)
same,AC50,[6],7.42 µM (active)
same,AC50,[7],8.33 µM (active)
same,fold change,[8]; [20],0.909 (inactive)
same,fold change,[8]; [21],0.469
same,cell count,[8]; [22],4500
same,cell count,[8]; [23],4950
same,z-score,[9]; [24],-0.658 (inactive)
same,z-score,[9]; [25],0.218
same,inhibition,"[10]; at 0.5 µM, stronger effect = higher value",-14.5% (inactive) and -5.58% (inactive)
same,inhibition,"[10]; measured here: combination with BGB IC20, at 0.005 µM",-18.6% and -24.1%
same,inhibition,"[10]; measured here: combination with BGB IC40, at 0.005 µM",-32.2% and -65.4%
same,inhibition,"[10]; measured here: combination with BGB IC40, at 0.05 µM",-41.9% and -39.4%
same,inhibition,"[10]; measured here: combination with cisplatin, at 0.5 µM, stronger effect = higher value",-7.65% and 15.8%
same,inhibition,"[10]; measured here: combination with cisplatin, at 5 µM, stronger effect = higher value",98.3% and 80%
same,inhibition,"[11]; BGB combo, at 5 µM",42.2% and -4.91%
same,inhibition,[11]; at 0.5 µM,-11.3% (inactive) and -31.5% (inactive)
same,inhibition,"[11]; cisplatin combo, at 5 µM",48.9% and 1.35%
same,inhibition,"[11]; measured here: with BGB IC20 combination, at 0.5 µM",-15.6% and -44.2%
same,inhibition,"[11]; measured here: with cisplatin IC20 combination, at 0.5 µM",-0.181% and -16.9%
same,inhibition,"[11]; single agent, at 5 µM",58.6% and 19.5%
same,inhibition,"[12]; BGB IC20 combo, at 0.005 µM",-1.95% and -4.3%
same,inhibition,"[12]; BGB IC40 combo, at 0.005 µM",-29.2% and -32%
same,inhibition,"[12]; BGB IC40 combo, at 0.05 µM",25.2% and 28%
same,inhibition,[12]; at 0.5 µM,-12.7% (inactive) and -20.3% (inactive)
same,inhibition,"[12]; cisplatin combo, at 0.05 µM",22.5% and 24.5%
same,inhibition,"[12]; cisplatin combo, at 0.5 µM",-4.11% and -25.4%
same,inhibition,"[12]; cisplatin combo, at 5 µM",-33% and -20%
same,inhibition,"[12]; measured here: 5 uM single agent, at 5 µM",-20.1% and -35.8%
same,inhibition,[13]; at 0.5 µM,-4.93% (inactive) and -17.7% (inactive)
same,inhibition,"[13]; measured here: with BGB IC20, at 0.5 µM",-15.5% and -21.9%
same,inhibition,"[13]; measured here: with BGB IC20, at 5 µM",46.8% and 4.12%
same,inhibition,"[13]; measured here: with cisplatin IC20, at 0.5 µM",14.2% and -10.7%
same,inhibition,"[13]; measured here: with cisplatin IC20, at 5 µM",38.8% and 48.3%
same,inhibition,"[13]; single agent, at 5 µM",42.9% and 23.4%
same,inhibition,[14]; at 0.5 µM,-21.3% (inactive) and -18.7% (inactive)
same,inhibition,"[14]; measured here: BGB combination, at 0.5 µM",-26.1% and -14.4%
same,inhibition,"[14]; measured here: BGB combination, at 5 µM",12.3% and 1.72%
same,inhibition,"[14]; measured here: cisplatin combination, at 0.5 µM",-29.8% and -32%
same,inhibition,"[14]; measured here: cisplatin combination, at 5 µM",9.34% and 4.42%
same,inhibition,[15]; at 0.5 µM,0.96% (inactive) and 10.8% (inactive)
same,inhibition,"[15]; cisplatin combination, at 0.5 µM",-4.86% and 4.91%
same,inhibition,"[15]; cisplatin combination, at 5 µM",90.9% and 41.3%
same,inhibition,"[15]; measured here: BGB IC40 combination 0.05 uM, at 0.05 µM",-52.6% and -17.2%
same,inhibition,"[15]; single agent, at 5 µM",58% and 51.4%
same,inhibition,[16]; at 0.5 µM,-4.02% (inactive) and 5.89% (inactive)
same,inhibition,"[16]; cisplatin combo, at 5 µM",58% and 24.2%
same,inhibition,"[16]; measured here: BGB IC40 combination, at 0.05 µM",-5.21% and -9.76%
same,inhibition,"[16]; measured here: combination with cisplatin, at 0.5 µM",7.09% and 6.01%
same,inhibition,"[16]; single agent, at 5 µM",36.2% and 26.2%
O=C(CCN1CCN(C(=O)OCc2cc(Cl)cc(Cl)c2)CC1)c1ccc2[nH]c(=O)oc2c1,AC50,[1],20.9 µM (active)
same,outcome,[2],inactive
same,outcome,[3],inactive
same,outcome,[4],inactive
same,AC50,[5],23.5 µM (active)
same,outcome,[17],inactive
same,AC50,[7],16.6 µM (active)
same,outcome,[18],inactive
CC(C)c1cc(-c2n[nH]c(=O)n2-c2ccc3c(ccn3C)c2)c(O)cc1O,AC50,[1],0.0372 µM (active)
same,AC50,[2],0.132 µM (active)
same,AC50,[3],0.0662 µM (active)
same,AC50,[4],0.059 µM (active)
same,AC50,[5],0.0417 µM (active)
same,AC50,[6],0.0372 µM (active)
same,IC50,[18],0.0833 µM (active)
same,fold change,[8]; [20],1.03 (inactive)
same,fold change,[8]; [21],0.773
same,cell count,[8]; [22],1450
same,cell count,[8]; [23],1400
same,z-score,[9]; [24],3.03 (active)
same,z-score,[9]; [25],0.0782
same,viability,"[19]; at 0.000305 µM, OCI-C5x cells, with rucaparib 10 µM, 100% = cells with rucaparib alone",102% (inactive)
same,viability,"[19]; at 0.000305 µM, OCI-C5x cells, without rucaparib",108% (inactive)
same,viability,"[19]; at 0.000305 µM, OCI-P5x cells, with rucaparib 20 µM, 100% = cells with rucaparib alone",116% (inactive)
same,viability,"[19]; at 0.000305 µM, OCI-P5x cells, without rucaparib",121% (inactive)
same,viability,"[19]; at 0.00122 µM, OCI-C5x cells, with rucaparib 10 µM, 100% = cells with rucaparib alone",100% (inactive)
same,viability,"[19]; at 0.00122 µM, OCI-C5x cells, without rucaparib",98.2% (active)
same,viability,"[19]; at 0.00122 µM, OCI-P5x cells, with rucaparib 20 µM, 100% = cells with rucaparib alone",124% (inactive)
same,viability,"[19]; at 0.00122 µM, OCI-P5x cells, without rucaparib",119% (inactive)
same,viability,"[19]; at 0.00488 µM, OCI-C5x cells, with rucaparib 10 µM, 100% = cells with rucaparib alone",96.9% (active)
same,viability,"[19]; at 0.00488 µM, OCI-C5x cells, without rucaparib",110% (inactive)
same,viability,"[19]; at 0.00488 µM, OCI-P5x cells, with rucaparib 20 µM, 100% = cells with rucaparib alone",126% (inactive)
same,viability,"[19]; at 0.00488 µM, OCI-P5x cells, without rucaparib",124% (inactive)
same,viability,"[19]; at 0.0195 µM, OCI-C5x cells, with rucaparib 10 µM, 100% = cells with rucaparib alone",117% (inactive)
same,viability,"[19]; at 0.0195 µM, OCI-C5x cells, without rucaparib",117% (inactive)
same,viability,"[19]; at 0.0195 µM, OCI-P5x cells, with rucaparib 20 µM, 100% = cells with rucaparib alone",85.2% (active)
same,viability,"[19]; at 0.0195 µM, OCI-P5x cells, without rucaparib",104% (inactive)
same,viability,"[19]; at 0.0781 µM, OCI-C5x cells, with rucaparib 10 µM, 100% = cells with rucaparib alone",44.1% (active)
same,viability,"[19]; at 0.0781 µM, OCI-C5x cells, without rucaparib",14.7% (active)
same,viability,"[19]; at 0.0781 µM, OCI-P5x cells, with rucaparib 20 µM, 100% = cells with rucaparib alone",18.8% (active)
same,viability,"[19]; at 0.0781 µM, OCI-P5x cells, without rucaparib",10.9% (active)
same,viability,"[19]; at 0.313 µM, OCI-C5x cells, with rucaparib 10 µM, 100% = cells with rucaparib alone",11.6% (active)
same,viability,"[19]; at 0.313 µM, OCI-C5x cells, without rucaparib",6.96% (active)
same,viability,"[19]; at 0.313 µM, OCI-P5x cells, with rucaparib 20 µM, 100% = cells with rucaparib alone",6.88% (active)
same,viability,"[19]; at 0.313 µM, OCI-P5x cells, without rucaparib",5.54% (active)
same,viability,"[19]; at 1.25 µM, OCI-C5x cells, with rucaparib 10 µM, 100% = cells with rucaparib alone",10% (active)
same,viability,"[19]; at 1.25 µM, OCI-C5x cells, without rucaparib",6.57% (active)
same,viability,"[19]; at 1.25 µM, OCI-P5x cells, with rucaparib 20 µM, 100% = cells with rucaparib alone",5.29% (active)
same,viability,"[19]; at 1.25 µM, OCI-P5x cells, without rucaparib",4.83% (active)
same,viability,"[19]; at 5 µM, OCI-C5x cells, with rucaparib 10 µM, 100% = cells with rucaparib alone",8.35% (active)
same,viability,"[19]; at 5 µM, OCI-C5x cells, without rucaparib",6.47% (active)
same,viability,"[19]; at 5 µM, OCI-P5x cells, with rucaparib 20 µM, 100% = cells with rucaparib alone",6.04% (active)
same,viability,"[19]; at 5 µM, OCI-P5x cells, without rucaparib",5.33% (active)
